Giardia kill: kills Giardia lamblia | 340,000 compounds, 0.15% hits | activity change, % at 7.66 µM, hits read low | Giardia lamblia trophozoite viability; in the data active = activity change below about -80%; inconclusive = between about -30% and that limit;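 also: parasites exposed to compound for two days anaerobically before the ATP read; % is scaled to controls: 0 for no effect and ±100 for the full control effect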
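Each well holds 100 Giardia trophozoites and compound. After two days (48 hrs) at 37 deg C in anaerobic conditions, ATP is quantified by luminescence.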
BRCA1 expr up: activators of BRCA1 expression; MCF7-BRCA1-FFLuc reporter, luminescence, 48 h; response scale: scaled: vehicle 0%, 10 µM genistein 100%; Potency, µM (highest dose often 46.1 µM), inactives show at the top dose activation, most hits filed as activators; 380,000 compounds, 1.1% hits; AID 624202; also: potency is read from the fitted curve at half-maximal effect; nearly all actives have a fitted effect of over 80% in size
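MCF7-BRCA1-FFLuc cells, 2000/well in phenol-red-free MEM, attached 2 h then treated 48 h at 37 C. Luciferase luminescence read 15 min after reagent; normalized to genistein maximum activation (10microM) and DMSO, concentration-response fitted.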
p53 reactivation: restores transcriptional activity of mutant p53 | H1299 p53-A138V BP100-luciferase reporter, luminescence, 24 h | Potency, µM (series often up to 92.2 µM), inactives show at the highest dose activity change, positive = activation, usual class: activators | 320,000 compounds, 0.063% hits; also: potency is read from the fitted curve at half-maximal effect; % of control where 0% means no effect; nearly all actives have a fitted effect of over 45% in size
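H1299 (p53-null), stable ts p53-A138V + BP100-Luc; 1000 cells/well, Opti-MEM/10% FBS; cpd 4 pt, 1:5; 24 h, 37 deg C, 5% CO2; detection reagent 10 min RT; luminescence.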
RORgamma inh: inhibitors of mouse ROR gamma transcriptional activity; P51450; Drosophila S2 Gal4-RORgamma UAS-luciferase reporter, 20 h; Potency, µM (series often up to 53.6 µM), for inactives: at the highest dose activity change, negative = inhibition, actives largely listed as inhibitors; 310,000 compounds, 5.4% hits; AID 2551; also: potency is read from the fitted curve at half-maximal effect; % is scaled to controls: 0 for no effect and ±100 for the full control effect; nearly all actives have a fitted effect of over 60% in size
Target sequence (P51450 whole entry, looked up, the tested form may be a part): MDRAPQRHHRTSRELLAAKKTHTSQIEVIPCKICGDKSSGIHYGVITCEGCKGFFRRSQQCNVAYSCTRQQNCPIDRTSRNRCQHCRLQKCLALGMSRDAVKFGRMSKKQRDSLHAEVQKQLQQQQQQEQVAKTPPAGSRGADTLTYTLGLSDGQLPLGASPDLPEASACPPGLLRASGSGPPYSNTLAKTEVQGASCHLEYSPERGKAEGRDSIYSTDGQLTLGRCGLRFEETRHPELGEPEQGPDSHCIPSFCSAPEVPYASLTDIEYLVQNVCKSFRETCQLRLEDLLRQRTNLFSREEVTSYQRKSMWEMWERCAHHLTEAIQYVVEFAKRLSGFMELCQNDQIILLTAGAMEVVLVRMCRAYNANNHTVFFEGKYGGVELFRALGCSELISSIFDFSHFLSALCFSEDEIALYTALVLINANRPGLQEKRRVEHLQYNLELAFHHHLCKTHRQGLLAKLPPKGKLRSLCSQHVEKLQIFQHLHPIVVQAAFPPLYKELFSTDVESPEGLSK
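Compounds are pin-transferred onto Drosophila Schneider cells expressing a copper-inducible Gal4–ROR gamma transactivation domain fusion. After 1 hr, copper sulfate is added to 700 uM final; luciferase is read 20 hr later.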
ELG1 DNA repair: blocks ELG1-dependent DNA repair in HEK293T cells | Potency, µM (top dose mostly 46.1 µM), for the others: at the highest dose activity change, negative = inhibition, most hits filed as inhibitors | 330,000 compounds, 2.3% hits | HEK293T ELG1-luciferase reporter, luminescence, 16 h; DNA damage induced by 5-fluorouridine; also: potency is read from the fitted curve at half-maximal effect; % is scaled to controls: 0 for no effect and ±100 for the full control effect; nearly all actives have a fitted effect of over 55% in size
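Reporter activity after DNA damage by 5-fluorouridine is monitored. Compound-treated cells incubate 16 hr at 37 °C, then ONE-Glo is added for 30 min before luminescence reading.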
Gal4-VP16 FLuc: Gal4-VP16 reporter inhibition counter-screen; Drosophila S2 Gal4-VP16 UAS-luciferase, luminescence, 20 h; Potency, µM (titrated, usually from 53.6 µM), for inactives: top-dose activity, negative = inhibition, actives largely listed as inhibitors; 310,000 compounds, 3.5% hits;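 also: Gal4-VP16 expression switched on by copper sulfate through the metallothionein promoter; potency is read from the fitted curve at half-maximal effect; % is scaled to controls: 0 for no effect and ±100 for the full control effect; nearly all actives have a fitted effect of over 50% in size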
An asterisk follows results filed as active; ? = inconclusive; . = no result given; [ ] = dose if it differs, or a comment. Hits are enriched below; roughly 7.6% of the tested compounds scored in any of these assays. Unless noted, calls follow the shape of the dose curve; as a rule, active = well fitted curve in the direction sought with a large enough effect; inconclusive = small, poorly fitted or top-dose-only effect, or another doubt; inactive = no such curve, though single readings can be large; an effect the other way counts as inactive or inconclusive.

SMILES	Giardia kill	BRCA1 expr up	p53 reactivation	RORgamma inh	ELG1 DNA repair	Gal4-VP16 FLuc
CCC(C)C(=O)Nc1nc2ccc(S(C)(=O)=O)cc2s1 (stereo not given)	-10	94%	2%	5%	-14%	-8%
O=C(NC(=S)NC1CCCc2ccccc21)c1ccco1 (stereo not given)	3	-26%	-9%	7.1µM*	-19%	?
Cc1ccc(NC(=O)COC(=O)CCC(=O)c2cccs2)c(Br)c1	6	3%	4%	.	-6%	.
COc1nc2ccccc2nc1N1CCN(c2ccc(F)cc2)CC1	-3	-60%	3%	5%	-3%	-7%
COc1ccc(Cl)cc1C(=O)NNC(=S)NC1CCCCC1	10	-2%	1%	0.25µM*	0%	?
O=[N+]([O-])c1ccccc1N/N=C\c1ccccc1Cl	-11	2.5µM*	8%	-21%	?	-1%
Cc1occc1C(=O)N/N=C/c1c(O)ccc2ccccc12	-7	-63%	?	4µM*	?	18µM*
O=C(Nc1ccccc1)/C(=C/c1ccccc1)c1ccccc1	-11	-26%	-4%	41%	10µM*	-1%
O=c1c2c3c(sc2nc2n1CCCCC2)CCCCC3	.	.	.	38%	?	10%
CCN(CC)S(=O)(=O)N1CCN(S(=O)(=O)N2CCOCC2)CC1	6	1%	11%	6%	15%	-3%
COCC(=O)OCc1cc2cccc(C)c2[nH]c1=O	-8	0%	-1%	-1%	4%	1%
Clc1ccc(-c2nn3c(C4COc5ccccc5O4)nnc3s2)cc1 (stereo not given)	-21	1%	25%	0%	10%	-19%
CNc1nc(SCC(=O)Nc2ccccc2)nc(N2CCOCC2)n1	-9	-12%	-8%	-1%	-12%	0%
O=C1CC(Sc2nnc(-c3ccccc3)o2)C(=O)N1c1ccccc1 (stereo not given)	-5	8%	-54%	1.3µM*	?	4µM*
S=c1[nH]cc(-c2ccccc2)n1-c1ccccc1Cl	6	-6%	1%	3.5µM*	-4%	7.1µM*
CCOC(=O)C1=C(C)Nc2ccccc2N=C1NC(=O)c1oc2ccccc2c1COC	-10	-45%	-7%	.	11µM*	.
CCN(CC)CCNc1nc(-n2nc(C)cc2C)nc2sc3c(c12)CC(C)(C)OC3	-1	-3%	5%	2.2µM*	0%	?
CN(C)/C=C1\C(=O)Nc2ccccc21	-24	-14%	4%	-13%	-1%	-2%
Cc1ccc(S(=O)(=O)C2(S(=O)(=O)c3ccc(C)cc3)CC2)cc1	-6	-34%	-2%	-3%	23µM*	3%
CC1=CCCC(C)(C)C1/C=C/C(C)=N/NC(=O)c1ccncc1 (stereo not given)	7	-37%	-2%	2.8µM*	-21%	?
O=C(Nc1nc(-c2ccccn2)cs1)C1COc2ccccc2O1 (stereo not given)	1	-48%	?	0.89µM*	12%	0.2µM*
COCCn1c(SCC(=O)N2CCCCC2)nc2c([nH]c3ccccc32)c1=O	19	-27%	2%	11%	16µM*	0%
NC(=O)C(CC(=O)O)NC(=O)[C@@H]1CCCNc2c(I)cc([N+](=O)[O-])cc2C(=O)N[C@@H](CO)C(=O)N[C@@H](Cc2ccc(O)cc2)C(=O)N1 (stereo not given in full)	6	11%	-8%	-6%	1%	1%
O=C(c1cccs1)N1CCN=C1SCc1cccc(F)c1	-11	-11%	-3%	2%	-4%	-9%
COc1ccc(-c2cccc(-c3cc(=O)oc4cc(OC)cc(OC)c34)c2)cc1	7	-70%	16%	.	?	.
SMILES	Giardia kill	BRCA1 expr up	p53 reactivation	RORgamma inh	ELG1 DNA repair	Gal4-VP16 FLuc
COc1ccccc1CC(=O)OCC(=O)N1CCN(c2ccc(F)cc2)CC1	-23	4%	-1%	.	?	.
Cc1ccc(O)c(NC(=S)NC(=O)CC(C)C)c1	-5	13µM*	?	?	?	?
O=C(COc1ccccc1F)N1CCc2ccccc2C1	11	?	-3%	36%	11%	1%
c1ccc2c3c([nH]c2c1)CCCC3	.	2%	.	.	.	.
CCOC(=O)C1=CN(Cc2ccco2)S(=O)(=O)N(CC)C1c1cccc(OC)c1 (stereo not given)	0	7%	-7%	.	2%	.
CCCNS(=O)(=O)c1ccc(CCC(=O)Nc2cc(Cl)ccc2Oc2ccccc2)cc1	10	-101%	16%	?	23µM*	3%
COc1ccc(/C=C/c2nnc(NC(=O)COc3cccc(C)c3)s2)cc1	-20	4.5µM*	-2%	-11%	12%	?
COc1cc(C(=O)NNC(=S)NC(=O)/C=C/c2ccccc2)cc(OC)c1OC	-4	-1%	15%	2.8µM*	-24%	4µM*
O=c1c2cc(Cl)ccc2nc(-c2ccc([N+](=O)[O-])cc2)n1O	9	-76%	10%	?	18µM*	?
Cc1nn(C)cc1/C=C/C(=O)c1cccs1	?	?	20µM*	-104%	?	?
Cc1cc(CNC(=O)C2CCC(=O)N(CCc3cccc(F)c3)C2)on1 (stereo not given)	-26	-1%	0%	-3%	1%	3%
COc1cccc(/C=N/Nc2nc(N3CCCC3)nc(N3CCCC3)n2)c1O	-2	-49%	-3%	10µM*	15µM*	?
CC(CC(=O)Nc1nc2ccccc2[nH]1)n1ccnc1 (stereo not given)	14	-28%	2%	4%	17%	-1%
CN(O)/C=C1\C(=O)Nc2ccccc21	-8	-22%	1%	10%	0%	-1%
COc1ccc(C(=O)/C=C2\C(=O)Nc3ccc(Br)cc32)cc1	-22	-35%	.	.	.	.
COc1cc(/C=N/O)ccc1OCc1ccccc1Cl	-3	?	10%	1µM*	?	5µM*
CC1(C)CC2(CCO1)N1CC3(C)CN2CC(C)(C1)C3=O (stereo not given)	-17	-6%	.	.	.	.
O=C(Cc1ccccc1)NNC(=S)Nc1ccc(Cl)cc1	-12	-1%	2%	?	-11%	?
CC1=C(C(=O)OC2CCCCC2)C(c2cccs2)n2c(nc3ccccc32)N1 (stereo not given)	-14	-10%	-2%	4.5µM*	-2%	?
CCOC(=O)c1c(C)[nH]c(C)c1C(=O)CSc1ncccn1	6	2%	-9%	-1%	-1%	4%
O=C(c1cccc(Br)c1)c1nc2ccccc2[nH]c1=O	.	18%	.	.	.	.
C[C@@H](C(=O)Nc1nc(-c2ccccn2)cs1)N1C(=O)C2CCCCC2C1=O (stereo not given in full)	-8	-34%	9%	13µM*	-24%	?
Oc1cc2ccccc2cc1-c1n[nH]c(=S)n1Cc1ccco1	-23	-10%	0%	13µM*	-7%	-4%
CC1=C(C(=O)OC(C)C)C(C2CC=CCC2)NC(=O)N1 (stereo not given)	-1	-4%	-15%	-7%[0.365 µM]	-7%	.
